Screen size: about 5,500 compounds; about 2,000 (36%) were called active. Roughly 18% stayed inconclusive and do not appear here. Rule as the data show it: active = normalized growth mostly below about 0.91 (no sharp cut-off); inconclusive = no clear call, values can overlap the other calls; inactive = mostly above about 0.92. This is one part of the list.
Experiment: chemical genetic growth profiling, strain panel (AID 1159580);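 also: tested at 20 µM; growth read once vehicle control cultures reached saturation at 30 °C; 1 = growth at the plate median or of vehicle wells; lower values mean less growth of the strain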
Settings: S. cerevisiae deletion strains, growth OD
[1] = locus YCL061C, strain MRC1, hits give low values
[2] = locus YHR030C, strain SLT2, hits give low values

Measured: normalized growth

O=C(CSc1nnnn1-c1ccccc1)NC1Cc2ccccc2C1
inactive: locus YAL013W, strain DEP1, hits give low values 1.02 | locus YBR229C, strain ROT2, hits give low values 0.998 | [1] 1.02 | locus YDL101C, strain DUN1, hits give low values 1 | locus YDL134C, strain PPH21, hits give low values 1 | locus YDR150W, strain NUM1, hits give low values 0.988 | locus YEL061C, strain CIN8, hits give low values 0.988 | locus YGR078C, strain PAC10, hits give low values 1.02 | [2] 1.02 | locus YHR087W, strain rtc3, hits give low values 0.99 | locus YJR043C, strain POL32, hits give low values 1.04 | locus YJR075W, strain HOC1, hits give low values 1.01 | locus YLR039C, strain RIC1, hits give low values 1.07 | locus YLR058C, strain SHM2 (second series), hits give low values 0.996 | locus YLR085C, strain ARP6, hits give low values 0.991 | locus YLR262C, strain YPT6, hits give low values 1.07 | locus YML094W, strain GIM5, hits give low values 0.999 | locus YMR219W, strain ESC1, hits give low values 0.996 | locus YMR263W, strain SAP30, hits give low values 1 | locus YMR307W, strain GAS1, hits give low values 1.06 | locus YNL128W, strain TEP1, hits give low values 1 | locus YNL153C, strain GIM3, hits give low values 1.03 | locus YNL298W, strain CLA4 (second series), hits give low values 1.01 | locus YNL322C, strain KRE1, hits give low values 0.999 | locus YNR030W, strain Alg12, hits give low values 0.995 | locus YOL006C, strain TOP1, hits give low values 0.944 | locus YPL055C, strain LGE1, hits give low values 0.879 | locus YPL241C, strain CIN2, hits give low values 0.985 | locus YPR135W, strain CTF4, hits give low values 1.01

Cc1[nH]c(C)c(Cl)c(=O)c1Cl
inactive: locus YAL021C, strain ccr4, hits give low values 1.01 | locus YAL026C, strain drs2, hits give low values 1.01 | locus YAL030W, strain snc1, hits give low values 0.998 | locus YBL061C, strain skt5, hits give low values 1 | locus YBR009C, strain hhf1, hits give low values 1.03 | locus YBR023C, strain chs3, hits give low values 1 | locus YBR171W, strain sec66, hits give low values 1 | locus YBR231C, strain swc5, hits give low values 0.996 | locus YBR279W, strain paf1, hits give low values 0.999 | locus YCL011C, strain gbp2, hits give low values 1.01 | locus YCL016C, strain dcc1, hits give low values 0.997 | [1] 0.998 | locus YCL069W, strain vba3, hits give low values 0.997 | locus YCR088W, strain abp1, hits give low values 1 | locus YDL005C, strain med2, hits give low values 1.01 | locus YDL040C, strain nat1, hits give low values 1 | locus YDR001C, strain nth1, hits give low values 0.994 | locus YDR069C, strain doa4, hits give low values 1.02 | locus YDR137W, strain rgp1, hits give low values 1.01 | locus YDR159W, strain sac3, hits give low values 0.981 | locus YDR195W, strain ref2 0.962 | locus YDR297W, strain sur2, hits give low values 1.01 | locus YDR334W, strain swr1, hits give low values 1 | locus YDR335W, strain msn5, hits give low values 1 | locus YDR392W, strain spt3, hits give low values 1.03 | locus YEL003W, strain gim4, hits give low values 1.01 | locus YEL037C, strain rad23, hits give low values 0.999 | locus YEL061C, strain CIN8 (second series), hits give low values 1.01 | locus YER015W, strain faa2, hits give low values 0.999 | locus YER016W, strain bim1, hits give low values 0.995 | locus YER111C, strain swi4, hits give low values 0.999 | locus YER155C, strain BEM2 (second series), hits give low values 1.01 | locus YFR010W, strain ubp6, hits give low values 1.01 | locus YGL167C, strain pmr1, hits give low values 0.999 | locus YGL173C, strain kem1, hits give low values 1 | locus YGL227W, strain vid30, hits give low values 0.996 | locus YGL240W, strain doc1, hits give low values 0.998 | locus YGL253W, strain hxk2, hits give low values 1.01 | locus YHR013C, strain ard1, hits give low values 0.979 | locus YHR027C, strain rpn1, hits give low values 0.992 | [2] 1.04 | locus YHR079C, strain IRE1, hits give low values 1.03 | locus YHR142W, strain chs7, hits give low values 1.01 | locus YJL092W, strain hpr5, hits give low values 0.996 | locus YJL095W, strain BCK1 (second series), hits give low values 0.998 | locus YJL095W, strain BCK1, hits give low values 0.983 | locus YJL115W, strain asf1, hits give low values 1.01 | locus YJL129C, strain trk1, hits give low values 0.992 | locus YJL154C, strain vps35, hits give low values 0.999 | locus YJL164C, strain tpk1, hits give low values 1.01 | locus YJL166W, strain qcr8, hits give low values 1.01 | locus YJR066W, strain TOR1, hits give low values 0.986 | locus YKL160W, strain elf1, hits give low values 1 | locus YKR026C, strain gcn3, hits give low values 1 | locus YKR091W, strain srl3, hits give low values 1 | locus YLL001W, strain dnm1, hits give low values 1 | locus YLL026W, hits give low values 1 | locus YLL041C, strain sdh2, hits give low values 1 | locus YLR027C, strain aat2, hits give low values 1.01 | locus YLR113W, strain HOG1, hits give low values 0.98 | locus YLR221C, strain rsa3, hits give low values 0.997 | locus YLR258W, strain gsy2, hits give low values 0.995 | locus YLR262C, strain YPT6 (second series), hits give low values 1.03 | locus YLR320W, strain mms22, hits give low values 1 | locus YLR342W, strain FKS1, hits give low values 1 | locus YLR357W, strain rsc2, hits give low values 1 | locus YLR370C, strain arc18, hits give low values 0.998 | locus YLR384C, strain iki3, hits give low values 0.995 | locus YML120C, strain ndi1, hits give low values 1.01 | locus YMR058W, strain fet3, hits give low values 1.01 | locus YMR125W, strain sto1, hits give low values 0.994 | locus YMR129W, hits give low values 0.993 | locus YMR205C, strain PFK2, hits give low values 0.988 | locus YMR231W, strain pep5, hits give low values 0.991 | locus YNL071W, strain lat1, hits give low values 1 | locus YNL183C, strain NPR1, hits give low values 0.972 | locus YNL209W, strain ssb2, hits give low values 1.01 | locus YNL248C, strain rpa49, hits give low values 1.01 | locus YNL322C, strain KRE1 (second series), hits give low values 0.999 | locus YNR049C, strain mso1, hits give low values 1 | locus YOR001W, strain rrp6, hits give low values 1.01 | locus YOR070C, strain gyp1, hits give low values 1.01 | locus YOR080W, strain dia2, hits give low values 0.991 | locus YOR083W, strain WHI5, hits give low values 1.01 | locus YOR106W, strain vam3, hits give low values 1.02 | locus YOR231W, strain MKK1, hits give low values 0.999 | locus YOR265W, strain rbl2, hits give low values 1.01 | locus YOR270C, strain vph1, hits give low values 1 | locus YOR290C, strain snf2, hits give low values 0.999 | locus YPL051W, strain arl3, hits give low values 1.01 | locus YPL078C, strain atp4, hits give low values 1 | locus YPL106C, strain sse1, hits give low values 1 | locus YPL240C, strain hsp82, hits give low values 0.991 | locus YPL256C, strain CLN2, hits give low values 1.02
